Results from ChEMBL document CHEMBL3433997, “St. Jude Leishmania screening dataset” (2016).

Experiments:
Type in all cases: functional
[1] = target: Solute carrier family 2, facilitated glucose transporter member 1 (Homo sapiens) (UniProt P11166); assay: ST_JUDE_LEISH: Cytotoxicity at 2uM final concentration against transgenic Leishmania Mexicana promastigotes LmGLUT1 that are glucose transport deficient and complemented with the human glucose transporter GLUT1. Activity is measured by DNA content using SYBR green in vitro
[2] = target: Hexose transporter 1 (Plasmodium falciparum) (UniProt O97467); assay: ST_JUDE_LEISH: Cytotoxicity at 2uM final concentration against transgenic Leishmania Mexicana promastigotes LmPfHT that are glucose transport deficient and complemented with the Plasmodium falciparum hexose transporter. Activity is measured by DNA content using SYBR green in vitro
[3] = target: Glucose transporter (Leishmania mexicana) (UniProt O61059); assay: ST_JUDE_LEISH: Cytotoxicity at 2uM final concentration against transgenic Leishmania Mexicana promastigotes LmGT2 that are glucose transport deficient and complemented with the L. Mexicana glucose transporter 2. Activity is measured by DNA content using SYBR green in vitro

Solute carrier family 2, facilitated glucose transporter member 1 (Homo sapiens), sequence (P11166 whole entry): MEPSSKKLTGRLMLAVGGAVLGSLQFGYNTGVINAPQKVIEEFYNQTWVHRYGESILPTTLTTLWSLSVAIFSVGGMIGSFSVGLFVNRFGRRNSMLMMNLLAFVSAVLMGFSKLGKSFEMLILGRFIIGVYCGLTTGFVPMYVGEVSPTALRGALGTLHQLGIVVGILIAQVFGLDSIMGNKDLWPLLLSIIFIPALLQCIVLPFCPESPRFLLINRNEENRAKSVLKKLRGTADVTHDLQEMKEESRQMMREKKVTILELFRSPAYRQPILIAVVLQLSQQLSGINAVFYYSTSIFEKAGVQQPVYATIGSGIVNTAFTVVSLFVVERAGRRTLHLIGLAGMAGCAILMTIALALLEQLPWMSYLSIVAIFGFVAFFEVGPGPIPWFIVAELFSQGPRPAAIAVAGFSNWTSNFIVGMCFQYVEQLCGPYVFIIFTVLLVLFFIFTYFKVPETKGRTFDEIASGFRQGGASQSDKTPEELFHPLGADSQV

Compound | inhibition [1] | inhibition [2] | inhibition [3]
COc1ccccc1N1CCN(CCCCNC(=O)c2ccc(NC(=O)c3ccc(C(F)(F)F)cc3)cc2)CC1 | -0.92% | -0.29% | -0.69%
COc1cccc2cc(C(=O)N[C@@H](CC(C)C)C(=O)N[C@H](C=NN3CCCC3=O)Cc3ccccc3)oc12 | 2.46% | 5.52% | 2.7%
CCCCOC(=O)NCCCC[C@H](NC(=O)OC(C)(C)C)C(=O)N[C@H](C(=O)OC(c1ccccc1)c1ccccc1)[C@H]1O[C@@H](n2ccc(=O)[nH]c2=O)[C@@H]2OC(C)(C)O[C@@H]21 | 0.88% | 0.71% | 0.44%
CC(=NNC(=N)N)c1ccc2ccc3ccccc3c2c1 | 0.27% | 1.38% | 0.74%
COc1cc2ncnc(Nc3ccc(OC(F)(F)c4ccccc4)cc3)c2cc1OC | 9.55% | 10.8% | 7.93%
